Screening results (PubChem)
ST2 IL33 inh: inhibitors of human ST2 (IL1RL1) binding to IL-33, primary screen, biochemical, AlphaLISA. inhibition, % for hits at 17 µM. AlphaLISA ST2-Fc/biotin-IL-33 interaction, 1 h. Interleukin-1 receptor-like 1 (Homo sapiens), Q01638. hit rate 2.3% among 78,000. AID 1259354, 2018; in the data active = inhibition above about 30%
Target sequence (Q01638 whole entry, looked up): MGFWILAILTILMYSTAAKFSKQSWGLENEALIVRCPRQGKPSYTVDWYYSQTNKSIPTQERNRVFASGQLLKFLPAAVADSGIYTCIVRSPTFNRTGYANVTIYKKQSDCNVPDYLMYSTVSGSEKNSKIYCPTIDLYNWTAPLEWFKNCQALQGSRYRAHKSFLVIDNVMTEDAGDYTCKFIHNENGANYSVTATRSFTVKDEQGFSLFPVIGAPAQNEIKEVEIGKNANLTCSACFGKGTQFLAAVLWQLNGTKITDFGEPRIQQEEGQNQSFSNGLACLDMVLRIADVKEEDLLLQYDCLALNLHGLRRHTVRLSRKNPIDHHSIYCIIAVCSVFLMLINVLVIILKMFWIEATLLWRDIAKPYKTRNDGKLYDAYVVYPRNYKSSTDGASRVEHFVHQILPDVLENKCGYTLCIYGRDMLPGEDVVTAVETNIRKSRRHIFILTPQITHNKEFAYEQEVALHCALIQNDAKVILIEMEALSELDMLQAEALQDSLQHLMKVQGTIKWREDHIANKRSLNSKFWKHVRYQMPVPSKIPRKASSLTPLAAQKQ
Numbers without * were called inactive; i = inactive. This is one part of a sample in which hits are shown more often than they occur.

SMILES | ST2 IL33 inh
CCCCN(CC)S(=O)(=O)c1ccc(C)cc1 | i
CN(Cc1ccccc1)C1(CNC(=O)c2ccnn2C)Cc2ccccc2C1 | i
CCCCN(C)c1nc(-c2ccc([N+](=O)[O-])cc2)nc2ccccc12 | 39%*
CCOC(=O)C1C(=O)C=C(c2ccc(OC)cc2)CC1c1ccc(C)cc1 (stereo not drawn) | i
COc1ccc(NC(=O)CSc2n[nH]c(C)c2[N+](=O)[O-])c(OC)c1 | i
O=C(Nc1cccc(-c2cc3ccccc3[nH]2)c1)C1CCN(C(=O)C2CCCO2)CC1 (stereo not drawn) | i
COc1ccccc1NC(=O)C(C(C)C)N1C(=O)c2ccccc2C1=O (stereo not drawn) | i
CC1=C(C(=O)Nc2cc(C)ccn2)C(c2ccc(Cl)cc2)C2=C(CC(C)(C)CC2=O)N1 (stereo not drawn) | i
CCOc1cc2oc(C)c(Oc3ccccc3)c(=O)c2cc1CC | i
O=C(CSc1ccc2nnc(-c3cccnc3)n2n1)NCC1(N2CCOCC2)CCCCCC1 | i
CCCn1cc(SCC(=O)Nc2nnc(SCC)s2)c2ccccc21 | i
O=C(c1ccccc1)N1CCCCC1 | i
COC(=O)c1[nH]ncc1CN1CCCC1c1ccc(F)cc1 (stereo not drawn) | i
COc1ccccc1N=c1sc(C2=c3ccccc3=NC2=O)c(O)n1-c1ccccc1OC | 36%*
COc1cc(NC(=S)N[C@H]2CO[C@H]3[C@@H]2OC[C@@H]3n2nnnc2-c2ccc3c(c2)OCO3)cc(OC)c1 | i
NC1CC(=O)N(CCc2cccc(Cl)c2)C1 (stereo not drawn) | i
O=C(COc1ccc2ccccc2c1)Nc1nc2ccccc2s1 | i
O=C(O)C1CC(=O)N(Cc2nc3c(s2)CCCC3)C1 (stereo not drawn) | i
Cn1c(-c2nonc2NC(=O)CSc2nc3ccccc3o2)nc2ccccc21 | i
Brc1ccc(Cn2nnc(-c3ccc4c(c3)OCO4)n2)cc1 | i
CCOc1ccc(Cc2c(O)nc[nH]c2=O)cc1 | i
CCn1c(=O)n(-c2ccc(C)c(C)c2)c2nc(-c3ccc(OC)cc3)nc(C(N)=O)c21 | i
COc1cc(CN2CCN(c3ccccc3C)CC2)cc([N+](=O)[O-])c1O | 89%*
OCCNc1cc(-c2nccc(C3CCCC3)n2)c2cc[nH]c2n1 | i
COc1ccc(OC)c(/C=C2/SC(=Nc3ccc(C)cc3)NC2=O)c1 | i
SMILES | ST2 IL33 inh
COc1ccc(C2C(C#N)=C(N)Oc3cc(C)oc(=O)c32)cc1OCc1ccccc1 (stereo not drawn) | 32%*
COc1ccc(CN[C@H]2[C@H](O)[C@@H](N(C)CCN(C)C)[C@@H]3OC[C@H]2O3)cc1 | i
CCOc1c(Nc2ccc(F)cc2)c(=O)c1=O | i
O=C(CCC(=O)N1CCN(CC2CCCO2)CC1)NC1CCCC1 (stereo not drawn) | i
Cc1nc2c(ccc3nc(NC(=O)c4ccc(C#N)cc4)sc32)s1 | 35%*
CN1CCN(C2=NC(=O)/C(=C/c3cccs3)S2)CC1 | i
Cc1cccn2c(=O)c3cc(C(=O)Nc4ccccc4F)sc3nc12 | 35%*
CCC(=O)N1CCN(c2ccc(F)cc2[N+](=O)[O-])CC1 | i
Cc1onc(-c2ccccc2Cl)c1C(=O)Nc1sc2c(c1C#N)CCC(C)C2 (stereo not drawn) | i
CNC(=O)c1cc2c(cn1)[nH]c1ccccc12 | i
O=C(Cc1ccccc1[N+](=O)[O-])N1CCN(c2ccccn2)CC1 | i
O=c1c(Cl)c(Cl)cnn1-c1ccc([N+](=O)[O-])cc1 | i
COc1ccc(N2C(=O)C3C4C=CC(C4)C3C2=O)cc1OC (stereo not drawn) | i
CC(=O)N1c2c(cc(Br)cc2S(=O)(=O)N2CCc3ccccc3C2)CC1C (stereo not drawn) | i
CC1=C(C)CS(=Nc2ccc([N+](=O)[O-])cc2)N(S(=O)(=O)c2ccccc2)C1 (stereo not drawn) | i
CN(C)/C=C/C=C/C=C1\CCC/C(=C\C=C\N(C)C)C1=O | 63%*
CCC(=O)N1CCc2cc(S(=O)(=O)NC(C(=O)Nc3cc(Cl)ccc3C)C(C)C)ccc21 (stereo not drawn) | i
CCCOc1ccc2oc(=O)c3c(c2c1)CCCN3C(=O)CN1CCN(c2ncccn2)CC1 | i
CN(CC1COCCO1)c1nc(-c2cccnc2)nc2c1cnn2C (stereo not drawn) | 34%*
CCCN1CCN(C(=O)c2cnc(N3CCN(c4ccccn4)CC3)c3ccccc23)CC1 | i
CCc1ccc(S(=O)(=O)Nc2cc(Br)c3oc(C)c(C(C)=O)c3c2)cc1 | i
Cc1[nH]nc2c1C(c1c(F)cccc1F)C(C#N)=C(N)O2 (stereo not drawn) | 32%*
COc1cc(OC)c(C=C2C(=O)OC3(CCCCC3)OC2=O)cc1Br | i
CC1(C)OC(=O)C(=CNc2cccc(C(=O)O)c2)C(=O)O1 | 33%*
O=C(c1ccc2nc3sc4c(c3c(=O)n2c1)CCCC4)N1CCN(c2ccccc2)CC1 | 31%*
SMILES | ST2 IL33 inh
COc1ccc(NC(=O)N2C[C@@H]3C[C@H](C2)c2ccc(NS(=O)(=O)c4cccc(F)c4)c(=O)n2C3)cc1 | i
Cc1c(CCCN)c2ccccc2n1-c1ccccc1 | 34%*
O=C(Cc1ccc(-n2c(=O)[nH]c3ccsc3c2=O)cc1)N1CCC(Cc2ccccc2)CC1 | i
COc1ccc(CC(=O)N2N=C(C)CC2(O)c2cccnc2)cc1 (stereo not drawn) | i
Cc1ccc(OCc2nnc(SCC(=O)NC3CC3)n2-c2ccccc2)cc1C | i
Cc1nnc(NC(=O)Nc2ccccc2)s1 | i
Nc1nc(-c2ccc([N+](=O)[O-])cc2)cs1 | i
COc1ccc(C2C3C(=O)N(c4ccc(C)cc4)C(=O)C3N3CCCN23)cc1 (stereo not drawn) | i
O=[N+]([O-])c1cccc(C2NCCc3c2[nH]c2ccccc32)c1 (stereo not drawn) | i
CC1CC(=O)N(CC(=O)NCc2ccco2)c2ccccc2S1 (stereo not drawn) | i
O=[N+]([O-])c1cccnc1NCc1ccccc1 | 39%*
CCN1CCN(CCCNC(=O)C2CCN(S(=O)(=O)N3CCCCC3)CC2)CC1 | i
O=C(c1c(F)cccc1F)N1CCN=C1SCc1c(F)cccc1Cl | i
CN(C(=O)CCC(=O)NC1CCCCCC1)C1CC(C)(C)NC(C)(C)C1 | i
Cc1ccc(OCC(=O)Nc2ccccc2C(F)(F)F)c(Br)c1 | i
CCCn1ncc(C(=O)N2CCC3(CCCN(Cc4cccc(C)c4)C3)C2)c1C (stereo not drawn) | i
Cc1ccccc1Nc1nnc(Cc2ccc(Cl)cc2)c(=O)[nH]1 | i
O=C1c2ccccc2C(=O)N1CN(Cc1ccccc1)Cc1ccccc1 | i
O=C(c1ccccc1)N1CCC2(Cl)CCCCC2C1c1ccccc1 (stereo not drawn) | i
Nc1ccc(-c2nnc(-c3ccc(N)cc3)o2)cc1 | 37%*
CC1CCN(c2nc3c(c(=O)n(C)c(=O)n3C)n2Cc2ccccc2Br)CC1 | i
CC(C)Cc1cc(-c2nccn2CCc2cccnc2)n[nH]1 | i
Cc1cccc(Nc2nc(C)[nH]c2[N+](=O)[O-])c1 | i
CC(C)(C)c1ccc(-c2cc(C[C@H]3CNCC[C@H]3CC(=O)NCc3ccccc3)no2)cc1 | i
C=CCN(CC=C)C(=O)C(c1ccccc1)c1ccccc1 | i
CCOc1ccc(S(=O)(=O)Nc2ccc(I)cc2)cc1 | i
CC(C)OCCCNC(=O)c1cnc2n(c1=O)CCS2 | i
COc1ccc(N2CCN(C(=O)Cc3cn(C)c4ccccc34)CC2)cc1 | i
